Source: PubChem BioAssay (NCI)
Compounds without any hit were thinned out: in the full panel of roughly 79,000, 15% have a hit. Calls of active or inactive are those of the source. Rule as the data show it: active = growth inhibition above about 70%; inactive = the rest. Where a SMILES comes first, the peptide text is derived from it. The star is where a group is joined. Cbz = O=C(OCc1ccccc1)*; Boc = CC(C)(C)OC(=O)*; tBu = CC(C)(C)*

Columns and labels:
[1] = NCI Yeast Anticancer Drug Screen. Data for the rad50 strain (AID 155);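 also: 0% = growth of vehicle-only cultures of the same strain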; details: S. cerevisiae rad50 strain growth inhibition, stronger effect = higher value; at 50.0 µM unless noted
In short: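 Cells are treated with compound, grown, and their growth is then scored against vehicle-only cultures of the same repair-deficient yeast strain.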

[2] = NCI Yeast Anticancer Drug Screen. Data for the mec2-1 strain (AID 157); details: S. cerevisiae mec2-1 strain, stronger effect = higher value; at 50.0 µM unless noted
In short: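 Vehicle-treated cultures served as reference for growth inhibition of compound-exposed mec2-1 yeast.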

[3] = NCI Yeast Anticancer Drug Screen. Data for the sgs1 mgt1 strain (AID 161);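 also: 0% = growth of cultures given vehicle only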; details: S. cerevisiae sgs1 mgt1 strain, stronger effect = higher value; at 50.0 µM unless noted
In short: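 Read-out: growth inhibition vs vehicle controls. Cells: mutant yeast strain deficient in DNA damage repair.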

[4] = NCI Yeast Anticancer Drug Screen. Data for the cln2 rad14 strain (AID 165);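 also: 0% = growth equal to vehicle treated cultures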; details: S. cerevisiae cln2 rad14 strain, stronger effect = higher value; at 50.0 µM unless noted
In short: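 Each compound was tested on cln2 rad14 yeast. Inhibition of growth was calculated against vehicle-exposed controls.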

[5] = NCI Yeast Anticancer Drug Screen. Data for the bub3 strain (AID 167); details: S. cerevisiae bub3 mutant strain, stronger effect = higher value; at 50.0 µM unless noted
In short: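 Part of a panel of yeast mutants defective in DNA damage repair or cell cycle regulation. Each strain is grown with compound, and inhibition is calculated relative to solvent-treated cultures.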

[6] = NCI Yeast Anticancer Drug Screen. Data for the mlh1 rad18 strain (AID 175); details: S. cerevisiae mlh1 rad18 strain growth inhibition, stronger effect = higher value; at 50.0 µM unless noted
In short: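 Vehicle-treated cultures served as the reference for growth inhibition in a yeast strain carrying DNA damage repair alterations exposed to each compound.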

Measured: growth inhibition

CCCCCCc1cc2cc(-c3csc(CC#N)n3)c(=O)oc2cc1O
inactive: [1] 13.1% | [2] 14.1% | [3] -29.2% | [4] -6.6% | [5] -32.8% | [6] -32%

CC1OC(O[C@H]2CC[C@]3(C)[C@H]4CC=C5[C@@H]6[C@@H](C)[C@H](C)CC[C@]6(C(=O)OC6OC(CO)C(O)C(O)C6O)CC[C@@]5(C(=O)O)[C@]4(C)CC[C@H]3C2(C)C)C(O)C(O)C1O (stereo not given in full)
inactive: [1] -11.8% | [2] -1.8% | [3] -31.6% | [4] -29.5% | [5] -23.2% | [6] -40.5%

CN(C)CCl
inactive: [1] -1.4% | [2] -28.2% | [3] -12.4% | [4] -4.1% | [5] -15.5% | [6] -13.1%

COc1cccc(C2SC(N)=Nc3c2c(C)nn3C(=O)c2ccccc2O)c1 (stereo not given)
inactive: [1] 19.7% | [2] 9.25% | [3] 33.1% | [4] 17.6% | [5] 38% | [6] 24.9%

COc1cc2c(cc1OC)C(c1c(-c3c(Cl)cccc3Cl)noc1C)=NCC2
inactive: [1] -3.8% | [2] -14.9% | [3] -11.8% | [4] 19.8% | [5] 3.2% | [6] -4.25%

Cc1c(C(=O)CC(=O)C(=O)Nc2ccc(Cl)c(Cl)c2)[n+](=O)c2ccccc2n1[O-]
inactive: [1] 12.6% | [2] 16.9% | [3] -16.1% | [4] 34.5% | [5] 19.4% | [6] 20.2%

C[C@H]1CC[C@@H]2O[C@@]23C(=O)OC2OC(C)(C)[C@@H]([C@H]2O)[C@]13C
inactive: [1] -18.6% | [2] -4.85% | [3] -26% | [4] -0.35% | [5] -5.2% | [6] -10.9%

Cc1c2cc[n+](C)cc2c(C)c2c1oc1ccccc12
active: [1] 82.5% | [3] 78.8% | [5] 75.1%
inactive: [2] 62.1% | [4] 55.9% | [6] -38%

CC(=O)N1C(=O)c2cccc([N+](=O)[O-])c2C1=O
inactive: [1] -1.6% | [2] -11.9% | [3] -9.55% | [4] 7.15% | [5] -21.7% | [6] 11.4%

CCCCC(/C=C(\C(C)=O)C(=O)OCC)CC (stereo not given)
inactive: [1] -5.95% | [2] -39.1% | [3] -28.1% | [4] -10.5% | [5] -37% | [6] -40.6%

OC(CN1CCCC1)c1ccccc1 (stereo not given)
inactive: [1] -1.8% | [2] -11.2% | [3] 15.9% | [4] 28.6% | [5] -0.25% | [6] -30.6%

CCOC(=O)NC(=S)c1ccc[nH]1
inactive: [1] -10.7% | [2] -42.2% | [3] 0.2% | [4] 4.6% | [5] -36.8% | [6] -20.2%

Nc1c(F)cc(I)cc1F
inactive: [1] -3.95% | [2] 2.15% | [3] -2.2% | [4] -43% | [5] 10.2% | [6] 1.35%

CCCCCCN(CCCCCC)CC(O)c1cc(-c2ccc(Cl)cc2)nc2c(Cl)cccc12 (stereo not given)
inactive: [1] -21.2% | [2] -8.05% | [3] 18.4% | [4] -0.35% | [5] -9.5% | [6] 19.9%

COC(=O)C(C(=O)OC)C1CCCC(=O)C1 (stereo not given)
inactive: [1] -2.3% | [2] -10% | [3] -10.6% | [4] -6.7% | [5] -24.7% | [6] 13.8%

CC(C)N(C(=S)S)C(C)C
inactive: [1] 9.5% | [2] 4.95% | [3] 16.6% | [4] -0.65% | [5] -26.4% | [6] -19.2%

CC(OC(C)(C)C)C(NC(=O)C(CCCCNC(=O)OC(C)(C)C)NC(=O)C(Cc1c[nH]c2ccccc12)NC(=O)C(Cc1ccccc1)NC(=O)OCc1ccccc1)C(=O)NC(Cc1ccccc1)C(=O)O (stereo not given) (Cbz-FWK(Boc)T(tBu)F-OH; configuration not given here)
inactive: [1] -10.3% | [2] -16.6% | [3] -24.2% | [4] 24.4% | [5] 1.3% | [6] -19.4%

O=C1c2ccccc2NC(O)c2cccn21 (stereo not given)
inactive: [1] 0.3% | [2] 0.2% | [3] -3.75% | [4] -25.9% | [5] 11.4% | [6] -5.45%

CCCCCCCCCCCCCCCCC(C#N)C(=O)O (stereo not given)
inactive: [1] -14.4% | [2] 0.95% | [3] -18.2% | [4] -1% | [5] -22.8% | [6] -18.9%

CC1=Nc2ccc([N+](=O)[O-])cc2C1(C)C
inactive: [1] -0.35% | [2] 5.1% | [3] -7.55% | [4] -2.15% | [5] -16.1% | [6] -5.45%
